This is an account of results in PubChem BioAssay (NCATS).

Experiment [1] is described as follows: NS1 protein of Zika virus - qHTS assay to identify small molecule inhibitors in human HEK 293 cells (AID 1347053). Note: nearly all actives have a fitted effect of over 55% in size. Note: potency is the fitted concentration of half-maximal effect. Put shortly:
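HEK 293; 20 h pre-culture, 37 C/5% CO2; cpd 1 h pre-infection; ZIKV MR766, MOI = 0.5, 24 h, 37 C; TR-FRET NS1 readout (two anti-NS1 Abs); norm. to no-virus vs infected.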

Experiment [2] deals with Parathyroid hormone/parathyroid hormone-related peptide receptor (Homo sapiens) (UniProt Q03431). The experiment in a line: qHTS for PTHR1 Agonists: Optimization Screen against the NCGC LOPAC library (AID 1347079).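 Note: GloSensor cAMP luminescence in HEK-293 GP2 cells expressing human PTHR1 with IBMX.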 The essentials: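 Agonist readout: GloSensor cAMP luminescence, read after 15 min at room temperature. HEK-293-derived GP2 line carries PTHR1; compounds tested as a titration for 1 hr at 37C in presence of IBMX. M-PTH (1-15) served as control.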
(Quantitative high-throughput screening tests each substance at several concentrations.)

The nature of experiment [3]: qHTS of pediatric cancer cell lines to identify multiple opportunities for drug repurposing: Primary screen for TC32 cells (AID 1347089). Note: nearly all actives have a fitted effect of over 60% in size. Note: potency is the fitted concentration of half-maximal effect. The essentials:
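Luminescent CellTiter-Glo read-out of metabolically active TC32 cells after 48 h compound exposure. Primary: MIPE 11-point, 0.78 nM–46 µM; NPC 8-point, 0.59 nM–46 µM. Confirmatory: 11-point dilutions.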

A short description of experiment [4]: qHTS of pediatric cancer cell lines to identify multiple opportunities for drug repurposing: Primary screen for DAOY cells (AID 1347090). Note: nearly all actives have a fitted effect of over 55% in size. Note: potency is the fitted concentration of half-maximal effect. The essentials:
(§1)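 Cell viability, CellTiter-Glo luminescence; 500-1,000 cells/well, 8- or 11-point titration, 48 h compound exposure at 37 degrees C, 5% CO2. Controls: DMSO neutral, bortezomib 2.3 µM final as positive.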

A short description of experiment [5]: qHTS of pediatric cancer cell lines to identify multiple opportunities for drug repurposing: Primary screen for SJ-GBM2 cells (AID 1347091). Note: potency is the fitted concentration of half-maximal effect. The essentials:
as §1

Experiment [6] can be described thus: qHTS of pediatric cancer cell lines to identify multiple opportunities for drug repurposing: Primary screen for A673 cells (AID 1347092). Note: nearly all actives have a fitted effect of over 45% in size. Note: potency is the fitted concentration of half-maximal effect. Put shortly:
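A673 cells (500-1,000 cells/well in growth media) were pre-incubated 5 h at 37 degrees C, then exposed to compounds for 48 h. Viability was read as CellTiter-Glo luminescence; concentration-response curves came directly from the primary screen.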

Experiment [7] is described as follows: qHTS of pediatric cancer cell lines to identify multiple opportunities for drug repurposing: Primary screen for SK-N-MC cells (AID 1347093). Note: potency is the fitted concentration of half-maximal effect. The essentials: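 Metabolically active cells were quantified by ATP-dependent luminescence (CellTiter-Glo, 15 min at room temperature) following 48 h treatment. Cells had been plated at 500-1,000 per well and settled for 5 h beforehand.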

A short description of experiment [8]: qHTS of pediatric cancer cell lines to identify multiple opportunities for drug repurposing: Primary screen for U-2 OS cells (AID 1347096). Note: nearly all actives have a fitted effect of over 50% in size. Put shortly: (§2)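 Cells (500-1,000/well) rested 5 h, then received compounds for 48 h; metabolically active cells were measured by CellTiter-Glo luminescence. Final concentrations spanned up to 46 µM (MIPE, 11-point) or 0.59 nM-46 µM (NPC, 8-point) in primary screens, 11-point in follow-ups.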

A short description of experiment [9]: qHTS of pediatric cancer cell lines to identify multiple opportunities for drug repurposing: Primary screen for Saos-2 cells (AID 1347097). Note: nearly all actives have a fitted effect of over 40% in size. Note: potency is the fitted concentration of half-maximal effect. Put shortly: (§3)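 500-1,000 cells/well; 5 h pre-incubation 37 °C/5% CO2; compound pinned; 48 h; CellTiter-Glo, 15 min RT; luminescence. MIPE 11-pt from 0.78 nM, NPC 8-pt from 0.59 nM final. Bortezomib 2.3 µM final as positive control.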

Experiment [10] in a line: qHTS of pediatric cancer cell lines to identify multiple opportunities for drug repurposing: Primary screen for SK-N-SH cells (AID 1347098). Note: nearly all actives have a fitted effect of over 65% in size. Note: potency is the fitted concentration of half-maximal effect. Put shortly: as §2
The nature of experiment [11]: qHTS of pediatric cancer cell lines to identify multiple opportunities for drug repurposing: Primary screen for NB1643 cells (AID 1347099). Note: nearly all actives have a fitted effect of over 50% in size. Note: potency is the fitted concentration of half-maximal effect. The essentials: as §3
Experiment [12] can be described thus: qHTS of pediatric cancer cell lines to identify multiple opportunities for drug repurposing: Primary screen for LAN-5 cells (AID 1347100). Note: potency is the fitted concentration of half-maximal effect. The essentials:
as §2

The nature of experiment [13]: qHTS of pediatric cancer cell lines to identify multiple opportunities for drug repurposing: Primary screen for BT-12 cells (AID 1347101). Note: nearly all actives have a fitted effect of over 25% in size. Note: potency is the fitted concentration of half-maximal effect. Put shortly:
as §2

A short description of experiment [14]: qHTS of pediatric cancer cell lines to identify multiple opportunities for drug repurposing: Primary screen for Rh18 cells (AID 1347102). Note: nearly all actives have a fitted effect of over 65% in size. Note: potency is the fitted concentration of half-maximal effect. The essentials: as §2
Experiment [15] can be described thus: qHTS of pediatric cancer cell lines to identify multiple opportunities for drug repurposing: Primary screen for OHS-50 cells (AID 1347103). Note: nearly all actives have a fitted effect of over 40% in size. Note: potency is the fitted concentration of half-maximal effect. Put shortly: as §2
Experiment [16] deals with T1, Tyrosine-protein phosphatase non-receptor type substrate 1 (Homo sapiens) + Leukocyte surface antigen CD47 (Homo sapiens) (UniProt P78324+Q08722). As to the kind of experiment: CD47-SIRPalpha protein protein interaction - HTRF assay qHTS validation (AID 1347058; active = well fitted curve in the direction sought with a large enough effect in the signal ratio, not every such curve was filed as active; the % refers to the signal ratio;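 note: recombinant soluble extracellular CD47 with His tag and biotinylated SIRPalpha domains; series mostly up to about 38 µM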). The essentials:
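TR-FRET read (Ch1/Ch2 ratio) of soluble extracellular CD47 and Avi-biotinylated SIRPalpha domains in PBS pH 7.4 with 0.05% IGEPAL; 7-point compound titration. Sequential 30 min room-temperature steps; non-biotinylated SIRPalpha as control inhibitor.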
(In general: In TR-FRET formats the signal depends on donor and acceptor labels being close together.)

Experiment [17] addresses T1, Tyrosine-protein phosphatase non-receptor type substrate 1 (Homo sapiens) + Leukocyte surface antigen CD47 (Homo sapiens). The experiment in a line: CD47-SIRPalpha protein protein interaction - Alpha assay qHTS validation (AID 1347059).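 Note: bead proximity luminescence from CD47 binding SIRPalpha after compound preincubation with SIRPalpha.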 The essentials: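 Binding is measured by AlphaScreen proximity: Ni-NTA acceptor beads capture His-CD47, streptavidin donor beads capture biotin-SIRPalpha. Each of three additions (SIRPalpha with compound, CD47, beads) incubates 30 min at room temperature protected from light.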

The nature of experiment [18]: qHTS of pediatric cancer cell lines to identify multiple opportunities for drug repurposing: Primary screen for BT-37 cells (AID 1347094). Note: potency is the fitted concentration of half-maximal effect. The essentials: as §3
Experiment [19] in a line: qHTS of pediatric cancer cell lines to identify multiple opportunities for drug repurposing: Primary screen for NB-EBc1 cells (AID 1347095). Note: potency is the fitted concentration of half-maximal effect. The essentials: as §3

Several values for one entry are separate records, joined by “and”; a condition that tells them apart may be missing. Equal values may be shown once. Inconclusive results are not listed. More than one record can exist for a structure, and the calls need not agree. Activity calls are given as the source filed them. Unless noted, calls come from the whole dose curve; as a rule, active = well fitted curve in the direction sought with a large enough effect; inconclusive = small, poorly fitted or top-dose-only effect, or another doubt; inactive = no such curve, though single readings can be large; an effect the other way counts as inactive or inconclusive.

T1 sequence (P78324 whole entry, looked up, the tested form may be a part): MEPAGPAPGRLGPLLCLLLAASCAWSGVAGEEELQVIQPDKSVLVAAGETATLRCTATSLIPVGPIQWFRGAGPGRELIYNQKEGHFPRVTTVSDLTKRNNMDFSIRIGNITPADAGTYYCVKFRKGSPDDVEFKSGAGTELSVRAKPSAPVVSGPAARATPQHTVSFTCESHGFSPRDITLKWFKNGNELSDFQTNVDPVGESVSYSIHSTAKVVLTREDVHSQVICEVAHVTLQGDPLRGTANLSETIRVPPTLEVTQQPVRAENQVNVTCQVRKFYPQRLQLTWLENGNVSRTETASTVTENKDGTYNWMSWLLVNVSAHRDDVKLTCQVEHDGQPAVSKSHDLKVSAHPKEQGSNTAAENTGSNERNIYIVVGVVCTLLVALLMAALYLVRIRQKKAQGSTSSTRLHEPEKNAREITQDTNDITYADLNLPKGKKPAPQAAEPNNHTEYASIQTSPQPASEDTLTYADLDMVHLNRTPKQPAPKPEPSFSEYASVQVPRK
T1 sequence (Q08722 whole entry, looked up, the tested form may be a part): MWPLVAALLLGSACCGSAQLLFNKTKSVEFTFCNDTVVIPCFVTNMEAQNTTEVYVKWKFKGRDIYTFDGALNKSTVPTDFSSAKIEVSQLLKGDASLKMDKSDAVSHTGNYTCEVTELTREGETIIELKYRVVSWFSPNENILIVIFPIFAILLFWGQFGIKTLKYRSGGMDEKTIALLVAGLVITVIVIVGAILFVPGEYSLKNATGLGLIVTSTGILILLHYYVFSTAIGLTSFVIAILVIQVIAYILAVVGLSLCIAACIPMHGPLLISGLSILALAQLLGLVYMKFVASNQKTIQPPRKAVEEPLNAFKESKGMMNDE
Parathyroid hormone/parathyroid hormone-related peptide receptor (Homo sapiens), sequence (Q03431 whole entry, looked up): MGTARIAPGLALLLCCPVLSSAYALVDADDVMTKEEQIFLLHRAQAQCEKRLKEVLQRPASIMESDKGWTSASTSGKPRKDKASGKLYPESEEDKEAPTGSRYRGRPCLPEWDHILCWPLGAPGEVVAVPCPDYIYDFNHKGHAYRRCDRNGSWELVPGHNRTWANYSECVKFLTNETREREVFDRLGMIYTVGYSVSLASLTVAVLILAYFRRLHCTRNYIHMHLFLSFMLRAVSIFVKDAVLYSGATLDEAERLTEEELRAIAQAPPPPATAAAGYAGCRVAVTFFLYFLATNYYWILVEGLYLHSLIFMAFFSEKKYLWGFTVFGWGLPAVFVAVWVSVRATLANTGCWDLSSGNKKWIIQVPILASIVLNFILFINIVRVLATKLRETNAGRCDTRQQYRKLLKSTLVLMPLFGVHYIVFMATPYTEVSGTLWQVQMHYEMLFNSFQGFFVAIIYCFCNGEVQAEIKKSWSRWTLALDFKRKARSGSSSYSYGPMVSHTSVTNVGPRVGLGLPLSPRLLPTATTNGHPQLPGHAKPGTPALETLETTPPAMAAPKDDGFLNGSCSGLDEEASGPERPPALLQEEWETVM

`CN1CCN(CCCN2c3ccccc3Sc3ccc(C(F)(F)F)cc32)CC1`: the Potency result in experiment [1], in experiment [3], in [4], in experiment [8] and in experiment [14] was “inactive” in each case. In addition, the call in experiment [2] was inactive. Besides, the Potency in experiment [5] is 18.7 µM (active); in [6], 21.1 µM (active) and 296 nM (active); in [7], 1.05 µM (active); in experiment [9], 18.7 µM (active); in experiment [10], 12.2 µM (active) and 7.64 µM (active); in [11], 3.32 µM (active). Besides, the Potency is 16.6 µM (active) in experiment [12]; 24.6 µM (active) and 21.7 µM (active) in experiment [13]; 27.6 µM (active) and 19.3 µM (active) in experiment [15].

In the case of `Cc1oncc1C(=O)Nc1ccc(C(F)(F)F)cc1`, the Potency entry was “inactive and 11.8 µM (active)” in [1]; 6.68 µM (active) in experiment [7]. For the same compound, the result in experiment [16], in experiment [17] and in experiment [2] was inactive. Also, the Potency entry in [5], in experiment [18], in experiment [8], in experiment [9], in [11] and in experiment [12] was “inactive” each time. For the same compound, in experiment [14], the Potency result is “inactive”.

Take `CC(C)OC(=O)C1=CN(C(=O)c2ccc(F)c(F)c2)CC(C)(C)c2c1[nH]c1ccccc21`: the Potency entry in experiment [1], in [3], in experiment [4], in experiment [5], in [6] and in experiment [18] was “inactive” throughout. The Potency entry in experiment [19], in experiment [8], in experiment [10], in [12], in [14] and in experiment [15] was “inactive” in each case. The Potency in experiment [7] was 26.4 µM (active).

In the case of `CCCc1nc2c(C)cc(-c3nc4ccccc4n3C)cc2n1Cc1ccc(-c2ccccc2C(=O)O)cc1`, the Potency result in [1], in experiment [3], in experiment [4], in experiment [5], in experiment [6] and in [18] was “inactive” in each case. Also, the Potency entry in experiment [19], in [8], in experiment [9], in experiment [11], in [12] and in experiment [13] was “inactive” each time. Also, the Potency result in [14] and in experiment [15] was “inactive” throughout. Further, the Potency in [7] is 16.6 µM (active).

Regarding `NNCCc1ccccc1`, the Potency entry in [1], in experiment [3], in experiment [4], in [5], in experiment [18] and in [19] was “inactive” each time. The Potency entry in experiment [9], in experiment [14] and in experiment [15] was “inactive” throughout. Further, the outcome in [17] and in experiment [2] was inactive.

In the case of `CC(C)C[C@H](NC(=O)[C@@H](O)[C@H](N)Cc1ccccc1)C(=O)O`, the Potency entry in experiment [1], in [3] and in experiment [8] was “inactive” each time. The outcome in experiment [16], in experiment [17] and in experiment [2] was inactive. In addition, the Potency in experiment [7] is 29.6 µM (active); in [18], 27.3 µM (active); in experiment [9], 18.7 µM (active); in experiment [10], 24.1 µM (active); in experiment [15], 19.3 µM (active).

As to `CC1(C)SCCN(S(=O)(=O)c2ccc(OCC#CCO)cc2)[C@@H]1C(=O)NO`, the Potency entry in experiment [1], in experiment [3], in experiment [4], in experiment [5], in experiment [6] and in experiment [7] was “inactive” in each case. Further, the Potency entry in experiment [18], in experiment [19], in experiment [8], in experiment [11], in [12] and in experiment [13] was “inactive” throughout. The Potency entry in [14] and in experiment [15] was “inactive” throughout.

As for `Oc1cccc(-c2nc(N3CCOCC3)c3oc4ncccc4c3n2)c1`, the Potency is 2.7 µM (active) in experiment [1]; 758 nM (active) in experiment [3]; 2.15 µM (active) in experiment [4]; 0.0855 µM (active) in experiment [5]; 2.15 µM (active) in [6]; 0.0481 µM (active) in experiment [7]. Also, the Potency in [18] was 0.444 µM (active); in experiment [19], 191 nM (active); in experiment [9], 0.34 µM (active); in experiment [10] it was 0.879 µM (active); in [11], 0.215 µM (active); in experiment [12], 0.96 µM (active). Besides, the figures for the Potency in experiment [14] and in experiment [15] were 303 nM (active) and 0.444 µM (active), respectively.

Consider `COc1nc(-c2ccc3c(c2)OCO3)n(-c2ccc(NC(=O)CSc3ccccc3)cc2)n1`, for which the Potency result in experiment [1], in [3], in experiment [4], in [5], in experiment [6] and in [7] was “inactive” throughout. In addition, the Potency result in [18], in experiment [19], in experiment [8], in experiment [11], in [12] and in experiment [13] was “inactive” in each case. Besides, in experiment [14], the Potency result was “inactive”.
